# Experimental data taken from PubChem BioAssay (Tox21).
# Where “and” joins values, the source holds several entries; their conditions need not be identical. Equal values may be shown once. Records with an inconclusive call do not appear. The source holds several records for some structures; these can differ, active in one and inactive in another. Calls of active or inactive are those of the source. Unless noted, the call rests on the fitted dose curve.
# System: not listed separately
# Experiment: qHTS assay to identify small molecule antagonists of the estrogen receptor alpha (ER-alpha) signaling pathway - cell viability counter screen (AID 743074);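 further: HEK293 cells carrying ER-alpha-UAS-bla reporter stimulated with 17beta-estradiol; nearly all actives have a fitted effect of over 45% in size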; further: potency means the concentration at half of the fitted maximal effect
# Conditions: ERalpha-bla HEK293 viability, CellTiter-Glo luminescence, 18 h; series mostly up to 69.4 µM; activity, negative = cytotoxicity: at the top concentration
# On the % scale 0 is the no-effect control and ±100 the full control effect.
Structure (SMILES),Potency,"activity, negative = cytotoxicity"
c1ccc2c(c1)-c1cccc3cccc-2c13,inactive,
O=C1NC(=O)C(=O)C(=O)N1,,-7.94% [at 79.1 µM] (inactive)
Clc1ccc(Cl)c(Cl)c1,,12.5% (inactive)
[Cl-].[Cl-].[Hg+2],24.4 µM (active),
CN1CC[C@]23c4c5ccc(O)c4O[C@H]2[C@@H](O)C=C[C@H]3[C@H]1C5,,-13.9% (inactive)
COc1ccc(C(=O)c2c(C)n(CCN3CCOCC3)c3ccccc23)cc1,,11.5% (inactive)
O=C1c2ccccc2C(=O)N1SC(Cl)(Cl)Cl,21.6 µM (active) and inactive,
O=C(O)c1cc(I)cc(I)c1I,,17.7% [at 79.1 µM] (inactive)
CCC1(C2=NCCN2)Cc2ccccc2O1 (stereo unspecified),,15.2% (inactive)
O=C(O)C(Cl)(Cl)Br,,-13% [at 79.1 µM] (inactive)
CCC1CCC(=O)O1 (stereo unspecified),,-7.05% [at 79.1 µM] (inactive)
C[CH2][Hg][S]c1ccccc1C(=O)O,13.4 µM (active) and 12.3 µM (active),
CCCCCCCCn1sccc1=O,55.1 µM (active) and 51.3 µM (active),
CCCCCCCCP(=O)(O)O,,-13% (inactive)
CN1C[C@H](C(=O)N[C@]2(C)O[C@@]3(O)[C@@H]4CCCN4C(=O)[C@H](Cc4ccccc4)N3C2=O)C=C2c3cccc4[nH]cc(c34)C[C@H]21,inactive,
CNC(=O)Oc1cccc(N=CN(C)C)c1,,-12.8% (inactive)
O=C(O)C(O)C(O)C(=O)O (stereo unspecified),,-5.25% (inactive)
C=CCc1ccc(OC(=O)Cc2ccccc2)c(OC)c1,,12.9% (inactive)
Cc1ncc(C[n+]2csc(CCO)c2C)c(N)n1,,8.93% [at 32.6 µM] (inactive)
O=C1CC[C@@]2(O)[C@H]3Cc4ccc(O)c5c4[C@@]2(CCN3CC2CC2)[C@H]1O5,,22.8% (inactive)
C[C@]12CC[C@H]3[C@@H](CCC4=CC(=O)CC[C@@H]43)[C@@H]1CC[C@@H]2OC(=O)CCc1ccccc1,,26.2% (inactive)
CCCN(CCOc1c(Cl)cc(Cl)cc1Cl)C(=O)n1ccnc1,inactive,
CN(C)C(=O)Nc1cccc(OC(=O)NC(C)(C)C)c1,,22.4% (inactive)
O=[N+]([O-])/C=C/c1ccccc1,inactive,
CC(C)(C)CC(C)(C)c1ccc(O)cc1,43.6 µM (active),
Nc1ccccc1C(=O)OCCc1ccccc1,inactive,
CC(C)CCCCCCCOC(=O)c1ccccc1C(=O)OCCCCCCCC(C)C,,-10.2% (inactive)
O=C(O)CCCOc1ccc(Cl)cc1Cl,,10.4% (inactive)
CC(C)(C)OOC(C)(C)CCC(C)(C)OOC(C)(C)C,,22.4% (inactive)

# Biological target: Estrogen receptor (Homo sapiens) (UniProt P03372)
# Experiment: qHTS assay to identify small molecule agonists of the estrogen receptor alpha (ER-alpha) signaling pathway (AID 743075);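 further: HEK293 GripTite cells with ER-alpha and UAS-driven beta-lactamase reporter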
# Conditions: HEK293 ER-alpha-UAS-bla, beta-lactamase FRET ratio, 18 h; series mostly up to 70.1 µM; activation: at the top concentration
# Sequence of Estrogen receptor (Homo sapiens) (P03372 whole entry, looked up): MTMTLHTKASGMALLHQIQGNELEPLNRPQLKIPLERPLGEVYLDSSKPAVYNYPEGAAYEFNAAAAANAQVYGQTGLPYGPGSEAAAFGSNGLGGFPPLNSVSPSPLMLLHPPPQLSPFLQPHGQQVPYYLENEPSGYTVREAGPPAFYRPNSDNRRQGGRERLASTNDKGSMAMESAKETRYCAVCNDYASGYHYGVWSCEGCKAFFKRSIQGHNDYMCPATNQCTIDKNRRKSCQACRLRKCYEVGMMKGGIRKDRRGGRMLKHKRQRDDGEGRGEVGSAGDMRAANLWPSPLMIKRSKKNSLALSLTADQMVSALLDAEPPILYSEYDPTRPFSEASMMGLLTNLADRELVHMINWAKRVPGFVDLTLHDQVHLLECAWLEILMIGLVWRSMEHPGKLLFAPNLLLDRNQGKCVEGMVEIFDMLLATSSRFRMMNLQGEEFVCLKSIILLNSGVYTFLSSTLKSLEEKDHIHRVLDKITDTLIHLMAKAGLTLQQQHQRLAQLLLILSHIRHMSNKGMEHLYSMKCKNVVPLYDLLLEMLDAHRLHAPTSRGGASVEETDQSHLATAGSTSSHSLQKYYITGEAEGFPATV
Structure (SMILES),activation,Potency
O=C(Cl)OCCOCCOC(=O)Cl,-0.936% (inactive),
Nc1cccc2ccccc12,,inactive
O=C1NC(=O)C(=O)C(=O)N1,-0.727% [at 79.1 µM] (inactive),
O=C1c2ccccc2C(=O)N1SC(Cl)(Cl)Cl,12.1% (inactive),
O=C(O)c1cc(I)cc(I)c1I,-2.65% [at 79.1 µM] (inactive),
CCCCNC(=O)OCC#CI,,inactive
CCC1(C2=NCCN2)Cc2ccccc2O1 (stereo unspecified),5.54% (inactive),
CN1C[C@H](C(=O)N[C@]2(C)O[C@@]3(O)[C@@H]4CCCN4C(=O)[C@H](Cc4ccccc4)N3C2=O)C=C2c3cccc4[nH]cc(c34)C[C@H]21,,inactive
CNC(=O)Oc1cccc(N=CN(C)C)c1,-3.15% (inactive),
O=C(O)C(O)C(O)C(=O)O (stereo unspecified),-0.828% (inactive),
CN(C)C(=O)Nc1cccc(OC(=O)NC(C)(C)C)c1,21.3% (inactive),

# Biological target: Estrogen receptor (Homo sapiens) (UniProt P03372)
# Experiment: qHTS assay to identify small molecule agonists of the estrogen receptor alpha (ER-alpha) signaling pathway using the BG1 cell line (AID 743079; active means well fitted curve in the direction sought with a large enough effect in the repeat runs; an effect the other way counts as inactive or inconclusive; further: nearly all actives have a fitted effect of over 20% in size)
# Conditions: BG1Luc4E2 cells, ERE-luciferase agonist, 22 h; series mostly up to 70.3 µM; activation: at the top concentration
Structure (SMILES),activation,Potency
O=C(Cl)OCCOCCOC(=O)Cl,-3.41% (inactive),
Nc1cccc2ccccc12,,inactive
O=C1NC(=O)C(=O)C(=O)N1,1.79% [at 95 µM] (inactive),
O=C(O)c1cc(I)cc(I)c1I,10.3% [at 95 µM] (inactive),
CCC1(C2=NCCN2)Cc2ccccc2O1 (stereo unspecified),-14.1% (inactive),
CN1C[C@H](C(=O)N[C@]2(C)O[C@@]3(O)[C@@H]4CCCN4C(=O)[C@H](Cc4ccccc4)N3C2=O)C=C2c3cccc4[nH]cc(c34)C[C@H]21,-28.3% (inactive),
CNC(=O)Oc1cccc(N=CN(C)C)c1,12.6% (inactive),
O=C(O)C(O)C(O)C(=O)O (stereo unspecified),0.574% (inactive),
CN(C)C(=O)Nc1cccc(OC(=O)NC(C)(C)C)c1,-5.33% (inactive),

# System: not listed separately
# Experiment: qHTS assay to identify small molecule antagonists of the estrogen receptor alpha (ER-alpha) signaling pathway using the BG1 cell line (AID 743080);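 further: BG1 cells stimulated with 17beta-estradiol alongside compound; nearly all actives have a fitted effect of over 25% in size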; further: potency means the concentration at half of the fitted maximal effect
# Conditions: BG1Luc4E2 ERE-luciferase antagonist mode, luminescence; series mostly up to 70.3 µM; activity change, negative = inhibition: at the top concentration
# In short: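 Luciferase inhibition measured with ONE-Glo after 30 min at RT in BG1Luc4E2 cells given test compounds and 17beta-estradiol for 21.5 h at 37 C; CellTiter-Fluor viability read in the same wells beforehand.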
Structure (SMILES),"activity change, negative = inhibition",Potency
O=C(Cl)OCCOCCOC(=O)Cl,13.3% (inactive),
CN1CC[C@]23c4c5ccc(O)c4O[C@H]2[C@@H](O)C=C[C@H]3[C@H]1C5,0.393% (inactive),
O=C(O)c1cc(I)cc(I)c1I,0.0795% [at 95 µM] (inactive),
CCCCNC(=O)OCC#CI,,60.8 µM (active) and 68.6 µM (active)
CCC1(C2=NCCN2)Cc2ccccc2O1 (stereo unspecified),-5.41% (inactive),
CCCCCCCCn1sccc1=O,-13.3% (inactive),
O=C(O)C(O)C(O)C(=O)O (stereo unspecified),5.48% (inactive),

# System: not listed separately
# Experiment: qHTS assay to identify small molecule antagonists of the estrogen receptor alpha (ER-alpha) signaling pathway using the BG1 cell line - cell viability counter screen (AID 743081; active means well fitted curve in the direction sought with a large enough effect in the repeat runs; an effect the other way counts as inactive or inconclusive;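 further: compound given together with 17beta-estradiol as the ER stimulus; nearly all actives have a fitted effect of over 45% in size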; further: potency means the concentration at half of the fitted maximal effect)
# Conditions: BG1Luc4E2 viability, CellTiter-Fluor, 22 h; series mostly up to 70.3 µM; activity change, negative = cytotoxicity: at the top concentration
Structure (SMILES),"activity change, negative = cytotoxicity",Potency
O=C(Cl)OCCOCCOC(=O)Cl,9.86% (inactive),
Nc1cccc2ccccc12,-1.12% (inactive),
c1ccc2c(c1)-c1cccc3cccc-2c13,,inactive
O=C1NC(=O)C(=O)C(=O)N1,0.237% [at 95 µM] (inactive),
Clc1ccc(Cl)c(Cl)c1,,inactive
[Cl-].[Cl-].[Hg+2],,54.2 µM (active) and inactive
CN1CC[C@]23c4c5ccc(O)c4O[C@H]2[C@@H](O)C=C[C@H]3[C@H]1C5,-1.65% (inactive),
O=C(O)c1cc(I)cc(I)c1I,29.7% [at 95 µM] (inactive),
CCCCNC(=O)OCC#CI,-3.2% (inactive),
CCC1(C2=NCCN2)Cc2ccccc2O1 (stereo unspecified),-0.886% (inactive),
O=C(O)C(Cl)(Cl)Br,6.67% [at 95 µM] (inactive),
CCC1CCC(=O)O1 (stereo unspecified),21.2% [at 95 µM] (inactive),
C[CH2][Hg][S]c1ccccc1C(=O)O,,21.1 µM (active) and 17.2 µM (active)
CCCCCCCCn1sccc1=O,,inactive
CC1(C)[C@H](C(=O)O[C@H](C#N)c2cccc(Oc3ccccc3)c2)[C@@H]1C=C(Br)Br,,inactive
CCCCCCCCCCCCN=C(N)N,-12.7% [at 3.79 µM] (inactive),
CCCCCCCCP(=O)(O)O,16.3% (inactive),
CN1C[C@H](C(=O)N[C@]2(C)O[C@@]3(O)[C@@H]4CCCN4C(=O)[C@H](Cc4ccccc4)N3C2=O)C=C2c3cccc4[nH]cc(c34)C[C@H]21,,16.8 µM (active) and 27.4 µM (active)

Structure (SMILES),"activity change, negative = cytotoxicity",Potency
CNC(=O)Oc1cccc(N=CN(C)C)c1,-4.29% (inactive),
O=C(O)C(O)C(O)C(=O)O (stereo unspecified),2.89% (inactive),
C=CCc1ccc(OC(=O)Cc2ccccc2)c(OC)c1,20.1% (inactive),
Cc1ncc(C[n+]2csc(CCO)c2C)c(N)n1,0.331% (inactive),
O=C1CC[C@@]2(O)[C@H]3Cc4ccc(O)c5c4[C@@]2(CCN3CC2CC2)[C@H]1O5,3.4% (inactive),
O=C(O)COc1cc(Cl)c(Cl)cc1Cl,,inactive
CCCN(CCOc1c(Cl)cc(Cl)cc1Cl)C(=O)n1ccnc1,-8.12% (inactive),
CN(C)C(=O)Nc1cccc(OC(=O)NC(C)(C)C)c1,-0.105% (inactive),
O=[N+]([O-])/C=C/c1ccccc1,,inactive
CC(C)(C)CC(C)(C)c1ccc(O)cc1,-11.1% (inactive),
Nc1ccccc1C(=O)OCCc1ccccc1,,inactive
CC(C)CCCCCCCOC(=O)c1ccccc1C(=O)OCCCCCCCC(C)C,1.31% (inactive),
O=C(O)CCCOc1ccc(Cl)cc1Cl,26.2% (inactive),
COC1=CC(=O)O[C@@H](/C=C/c2ccc3c(c2)OCO3)C1,6.85% (inactive),
CC(C)(C)OOC(C)(C)CCC(C)(C)OOC(C)(C)C,0.0079% (inactive),
CC(C)[C@@H](C(=O)O[C@@H](C#N)c1cccc(Oc2ccccc2)c1)c1ccc(Cl)cc1,,inactive
C[C@@H]1C[C@@H]([C@H](O)CC2CC(=O)NC(=O)C2)C(=O)[C@@H](C)C1,,inactive
